From PubChem BioAssay
GSTO1 counter – blocks human GSTO1 in RBBP9 counter-screen; hit rate 1.1% among 300,000; AID 1974; recombinant GSTO1, activity-based probe fluorescence polarization; inhibition, % at 5.96 µM;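 active means inhibition above the campaign mean inhibition plus 3 SD, cut at about 35% in these data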;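 further: 0% = GSTO1-1 with DMSO and 100% = wells lacking GSTO1-1 enzyme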
PAD4 inh – blocks human protein arginine deiminase 4; hit rate 0.41% among 330,000; AID 485272; inhibition, % at 6.36 µM; Q9UM07; recombinant PAD4, RCA probe fluorescence polarization;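 active means percent inhibition above a cutoff equal to the mean of all tested compounds plus 3 SD, cut at about 15% in these data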;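 further: 0% = PAD4 with RCA probe and DMSO and 100% = probe without PAD4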
EBNA-1 inh – blocks EBNA-1 binding to DNA; inhibition, % at 14.8 µM; hit rate 0.34% among 300,000; EBNA-1 DNA binding, fluorescence polarization; in the data active means inhibition above about 28%
ZTA counter – counter-screen for EBNA-1 inhibitors: inhibitors of Epstein-Barr virus ZTA | P03206 | ZTA-DNA binding, fluorescence polarization | inhibition, % at 11 µM | hit rate 0.15% among 320,000; in the data active means inhibition above about 33%
Target sequence (P03206 whole entry, looked up): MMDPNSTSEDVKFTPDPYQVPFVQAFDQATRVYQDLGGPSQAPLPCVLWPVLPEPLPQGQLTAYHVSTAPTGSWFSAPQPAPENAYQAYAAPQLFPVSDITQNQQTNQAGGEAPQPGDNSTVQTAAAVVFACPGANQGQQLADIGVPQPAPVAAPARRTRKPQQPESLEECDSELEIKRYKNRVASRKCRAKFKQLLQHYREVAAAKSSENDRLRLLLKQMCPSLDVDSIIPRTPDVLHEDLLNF
LYPLA1 counter – LYPLA1 (human) inhibition in PME1 counter-screen; AID 2174; hit rate 0.16% among 320,000; recombinant LYPLA1, FP-Rh probe fluorescence polarization; inhibition, % at 5.9 µM; O75608;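 active means inhibition above the mean of all tested compounds plus 3 SD, set per campaign, cut at about 14% in these data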;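 further: inhibitors block serine hydrolase probe labeling of LYPLA1 so polarization falls; 0% = enzyme with DMSO and 100% = wells lacking LYPLA1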
Target sequence (O75608 whole entry, looked up): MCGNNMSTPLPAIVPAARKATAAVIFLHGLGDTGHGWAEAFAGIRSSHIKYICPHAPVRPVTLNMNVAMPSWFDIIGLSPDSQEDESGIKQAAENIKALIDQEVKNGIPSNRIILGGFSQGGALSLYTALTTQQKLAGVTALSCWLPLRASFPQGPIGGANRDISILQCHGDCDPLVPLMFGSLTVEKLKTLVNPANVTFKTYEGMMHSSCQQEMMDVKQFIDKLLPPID
LYPLA2 counter – blocks human lysophospholipase 2, a PME1 counter-screen. O95372. recombinant LYPLA2, FP-Rh probe fluorescence polarization. inhibition, % at 5.9 µM. hit rate 0.38% among 320,000;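 active means inhibition above the screen-wide mean plus 3 SD, limit set per campaign, cut at about 26% in these data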;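 further: 0% = LYPLA2 with DMSO and 100% = wells lacking LYPLA2 enzyme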
PAD4 FP conf – PAD4 (human) inhibition, confirmed | shares compounds with PAD4 inh | recombinant PAD4, RCA probe fluorescence polarization | inhibition, % at 6.36 µM | hit rate 28% among 1,200;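 active means mean inhibition across replicates above the hit cutoff set by the earlier primary screen, cut at about 15% in these data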;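 further: inhibitors block active-site labeling by the probe so polarization falls; 0% = PAD4 with probe and DMSO and 100% = probe without PAD4 enzyme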
* hit, by the source's call; . = no result shown. A selection: hits, their analogues and other compounds. The true share with any hit is near 1.7%.

SMILES	GSTO1 counter	PAD4 inh	EBNA-1 inh	ZTA counter	LYPLA1 counter	LYPLA2 counter	PAD4 FP conf
O=C(N/N=C/c1ccccn1)c1ccccc1	2.8	2.7	-6.4	-13.4	-2.1	-5.3	.
O=C1CC(Nc2ccc(N3CCOCC3)cc2)C(=O)N1c1ccccc1F (stereo not drawn)	4.8	16.5*	2.8	-4.2	4.8	14.9	9.0
CCN1C(=O)[C@@H]2C(C(=O)c3cnccn3)=NN[C@@H]2C1=O	4.7	19.6*	-6.3	6.8	0.4	-5.3	-6.7
Cc1nnc(N/N=C\c2ccc(-c3ccccc3[N+](=O)[O-])o2)n1N	36.2*	34.8*	-2.6	5.5	4.5	6.1	-5.4
CC(=O)C[C@H](O)CC(=O)[C@H]1OC(=O)CC/C=C\Cc2ccccc21	.	21.6*	.	-16.6	3.7	2.2	0.2
Cc1ccccc1C(=O)Nc1ccc(N2CCN(C(=O)c3ccco3)CC2)cc1	-1.6	0.5	0.8	-2.2	1.3	17.1	.
NS(=O)(=O)c1ccc(CCNC(=O)C2CCCN2S(=O)(=O)c2cccc3nsnc23)cc1 (stereo not drawn)	-2.4	-5.3	-3.6	-19.4	4.4	9.6	.
CCc1nnc(N/N=C/c2ccc(-c3ccc([N+](=O)[O-])cc3)o2)n1N	16.7	25.3*	-0.4	0.3	-0.2	1.6	-3.8
O=C(O)c1ccccc1N=Nc1c(O)[nH]c2ccc([N+](=O)[O-])cc12	-4.2	0.2	13.2	3.9	5.0	-2.0	.
Cc1[nH]c2ccccc2c1/C=N/n1cnnc1	-5.7	-3.9	5.1	-7.3	-1.4	-0.6	.
O=C(CC1Nc2cccc3cccc(c23)NC1=O)Nc1ccc(F)cc1 (stereo not drawn)	26.3	58.9*	-14.4	12.1	-3.3	-0.8	2.9
CC1(C(=O)N2CCN(C(=O)c3ccco3)CC2)CC1(Br)Br (stereo not drawn)	6.7	5.7	5.4	-1.2	-2.4	4.6	.
CCNC(=O)c1c(O)c2ccccc2[nH]c1=O	5.9	5.5	3.1	4.0	-2.5	3.7	.
Cc1cccc(NC(=S)Nc2ccc(N3CCOCC3)cc2)c1C	5.6	23.1*	-3.8	-1.1	1.1	-7.6	3.4
COc1cccc(N2CCN(C(=O)c3cn(Cc4ccccc4)nc3-c3cccnc3)CC2)c1	.	20.9*	.	-14.0	12.0	19.9	-0.1
Cc1n[nH]c(=S)n(/N=C/c2cccs2)c1=O	23.0	18.2*	-4.9	-1.7	-1.6	-6.5	4.7
C/C(=N\OC(=O)c1ccc(F)cc1)c1nccs1	2.3	1.4	-7.9	-19.8	-1.2	1.6	.
O=C(CSc1nc(-c2ccccc2)cs1)NCCCN1CCCC1=O	.	-3.2	.	.	.	.	.
CCOC(=O)C1CCCN(C(=O)c2ccc3nc(-c4ccccc4)c(-c4ccccc4)nc3c2)C1 (stereo not drawn)	5.0	1.3	6.4	12.5	-2.8	2.4	.
CC(=O)c1ccc(NC(=S)N2CCN(CCN3C(=O)c4cccc5cccc(c45)C3=O)CC2)cc1	-1.0	-1.1	-2.0	-7.5	-2.4	-1.8	.
COCCCN1C(=O)c2ccc(C(=O)OCC(=O)N3CCN(c4ccccc4)CC3)cc2C1=O	5.7	0.9	3.2	-4.1	-0.6	4.6	.
O=C(Nc1ccccn1)C(=O)N1CCCCC1	-1.5	36.0*	-7.0	-14.3	3.6	4.0	-2.4
Oc1ccccc1/C=N/Nc1nn[nH]n1	24.8	1.5	-3.5	-5.9	3.2	4.3	.
Cc1nnc(N/N=C/c2ccc(-c3ccccc3F)o2)n1N	30.2	25.1*	12.6	-17.4	-0.8	1.6	2.0
CCCCOc1ccccc1NC(=O)CC1Nc2ccccc2NC1=O (stereo not drawn)	-10.9	23.5*	10.8	-14.7	-6.1	-2.7	-3.6
CN(C)c1nc(N/N=C/c2c[nH]c3ccccc23)nc(N2CCOCC2)n1	2.7	-0.3	-3.0	3.3	1.8	-5.0	.
CCOC(=O)CC(/C(C)=N\O)c1ccccc1 (stereo not drawn)	2.7	20.6*	6.0	9.4	-3.8	1.3	-5.5
Cc1ccccc1C(=O)NCCNC(=O)c1cnccn1	5.3	3.4	9.1	-2.3	1.0	8.1	.
CCc1ccc(Nc2nnc(SCn3nnc4ccccc4c3=O)s2)cc1	-0.7	-3.1	-15.3	2.9	-0.5	-1.9	.
